# Data reported in PubChem BioAssay (NCI).
# Compounds without any hit were thinned out: in the full panel of roughly 83,000, 20% have a hit.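 Each cell line was grown in a 96-well plate and treated with one concentration of compound for 48 hours. Values below 10 were considered active.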 Unmarked numbers belong to inactive results. Activity calls are given as the source filed them.
# Legend:
# Assay in all cases: NCI-60 one-dose screen, 48 h (100 = growth as untreated, 0 = no growth, -100 = all killed)
# Settings in all cases: 10 µM unless noted
# [1] = test system: T-47D breast
# [2] = test system: BT-549 breast
# [3] = test system: MDA-MB-435 melanoma
# [4] = test system: SW-620 colon
# [5] = test system: MCF7 breast
# [6] = test system: HCT-116 colon
# [7] = test system: HCC-2998 colon
# [8] = test system: KM12 colon
SMILES,growth [1],growth [2],growth [3],growth [4],growth [5],growth [6],growth [7],growth [8]
COc1ccc(/C=C2\Oc3cc(OCCCN4CCCC4)ccc3C2=O)cc1,94%,95.5%,97.6%,77.1%,69.8%,55.7%,91.3%,82.7%
Cc1csc(NC(c2ccccc2)c2c(C)nc3ccccn23)n1 (stereo unspecified),86.9%,97%,102%,96.3%,94.6%,91%,105%,99.8%
Cc1cc(C2=NNC(=O)Cc3cc4c(cc32)OCCO4)cc(C)c1N,46.1%,30.7%,-12.6% (active),26.5%,16.7%,20.4%,48.8%,24%
COc1cc(C(=O)/C=C/c2c(C)n([O-])c3ccc(C(F)(F)F)cc3[n+]2=O)cc(OC)c1OC,18.3%,80.6%,94.1%,26%,45.4%,21.1%,105%,91.4%
Cc1cc(C(C)(C)C)ccc1S,91.6%,105%,111%,98.4%,86.4%,103%,112%,112%
O=C(Nc1ccncc1)C(=O)c1cn(S(=O)(=O)c2ccc(Cl)cc2)c2ccccc12,41.2%,39.2%,0.272% (active),10.4%,16.8%,15.3%,54.7%,19.8%
CCCCOc1ccc(/C=C2/SC(N3CCOCC3)=NC2=O)cc1OCC,80.6%,83%,99.6%,96.9%,99.4%,93.2%,109%,98.7%
FC(F)(F)c1cccc(-c2cn3c(ccc4ccccc43)n2)c1,46.5%,91.1%,100%,89.5%,41%,88%,105%,91%
C=C1C(=O)O[C@H]2[C@H]1CC/C(Cn1cc(CNC(=O)c3cc4ccccc4[nH]3)nn1)=C\CC[C@@]1(C)O[C@@H]21,48.7%,87.9%,26.5%,-32.5% (active),9.93% (active),4.22% (active),96%,68.9%
COc1cc(-c2nn(C(=O)NS(=O)(=O)c3ccccc3)cc2-c2ccncc2)ccc1Cl,62.6%,53.9%,85.5%,112%,94.6%,84.6%,109%,94.5%
CC(O)CN1CCCCC1 (stereo unspecified),137%,101%,105%,102%,103%,110%,115%,106%
O=C1/C(=C/c2ccc(Cl)cc2)CN(Cc2cn(CCNc3ccnc4cc(Cl)ccc34)nn2)C/C1=C\c1ccc(Cl)cc1,-32.6% (active),-96.4% (active),-98.6% (active),-92.5% (active),-100% (active),-85.5% (active),-95.1% (active),-93.9% (active)
O=C1NN(C(=O)c2ccc(Cl)cc2)C(c2ccccc2)=N/C1=C\c1ccc(F)cc1,80.7%,78.9%,91.5%,42.5%,98.2%,62.9%,95.3%,59.1%
Cc1c(C(=N)C(C#N)C#N)c(=N)oc2c1ccc1ccccc12,71.9%,73.9%,83.6%,92.2%,57.9%,79.6%,80.3%,101%
COc1cc2c(cc1O)CCN1C[C@@H](CC(C)C)[C@@H](O)C[C@@H]21,91.1%,108%,103%,102%,102%,101%,102%,109%
COc1ccc(CCNC2=CC(=O)CCC2)cc1OC,100%,103%,110%,101%,105%,106%,106%,99%

SMILES,growth [1],growth [2],growth [3],growth [4],growth [5],growth [6],growth [7],growth [8]
COc1cc2c(=O)n(C3CCCCCC3)c3c4cc[nH]c4ncc3c2cc1OC,84.8%,52.3%,86.9%,70.8%,49.9%,72.6%,117%,24.4%
O=C1NN(C(=O)c2ccc(Cl)cc2)C(c2ccccc2)=N/C1=C\c1cn(-c2ccccc2)nc1-c1ccccc1,90.4%,101%,71.4%,101%,91.3%,82.4%,101%,98.6%
c1ccc(Nc2nc(Nc3ccccc3)nc(Nc3ccccc3)n2)cc1,71.9%,114%,89.7%,88.9%,65%,82%,85.6%,84.4%
Cc1ccc(S(=O)(=O)/C(=C\c2ccc(Cl)cc2)C(=O)c2ccccc2)cc1,95.3%,102%,88.7%,106%,82.3%,106%,107%,111%
COc1ccc(C(=O)N2NC(=O)/C(=C/c3ccc(F)cc3)N=C2c2ccccc2)cc1,95.6%,83%,87.6%,69.3%,96.6%,81.2%,97.4%,85.5%
COC(=O)C1CCCN1C(=O)[C@@H]1CCCN1C(=O)[C@H](Cc1c[nH]c2ccccc12)NC(=S)Nc1cc(C(F)(F)F)cc(C(F)(F)F)c1 (stereo partly specified),49.8%,70.3%,45%,69.9%,38.8%,37.3%,15%,25.2%
N/C(=N\C(N)=N\c1nc2ccccc2s1)c1ccncc1,65.4%,61.7%,1.82% (active),35.2%,42.4%,47.7%,79.1%,52.1%
COc1ccc(-c2c(N)n[nH]c2-c2cc(OC)c3c(c2)OCCO3)cc1,66.1%,74.4%,-24.1% (active),48%,57.6%,57.2%,75%,40.4%
C=CCSc1n[nH]c(-c2cccs2)n1,94.8%,99.5%,106%,102%,101%,98.6%,117%,111%
Cn1ccc(Nc2nccc(Oc3ccc(C(=O)Nc4cccc(F)c4)c(Cl)c3)n2)c1,38.8%,80.5%,81.3%,85.4%,85.9%,86.8%,81.9%,102%
CC(C)(C)n1cc(-c2ccnc(NCCCNS(=O)(=O)c3cccc(F)c3)c2)c(-c2cccc(O)c2)n1,35.7%,67.4%,61.2%,24.5%,21.6%,47.1%,15.7%,26.5%
O=C(/C=C/c1ccccc1)c1cccc(O)c1,97.9%,80.4%,57.1%,65.4%,14.9%,-71.6% (active),102%,-29.4% (active)
Cc1ccc(/C=C2\CN(C(=O)CCN3CCC(=NO)CC3)C/C(=C\c3ccc(C)cc3)C2=O)cc1,16.4%,11.2%,-39.8% (active),-34.1% (active),-3.62% (active),-74.5% (active),-70.7% (active),-75.3% (active)
CCN(CC)CCCC(C)Nc1c2ccc(Cl)cc2nc2cc(OC)c(OC)cc12 (stereo unspecified),61.9%,55.3%,-81.8% (active),-25.2% (active),0.0607% (active),-42.5% (active),18.1%,8.52% (active)
N[C@@H]1CCN(C(=O)c2cc3cc(Cl)c(F)c(F)c3[nH]2)C1,82.2%,1.7% (active),97.3%,96.6%,94.5%,92.8%,96.1%,98.8%
COc1cc(-c2nc(N=Nc3c(O)[nH]c4ccc(Br)cc34)[nH]c(=O)c2C#N)cc(OC)c1OC,90.6%,105%,102%,93.4%,99.7%,99.2%,117%,100%
